Screens from PubChem.
PLK1 PBD inh – inhibitors of human PLK1 polo-box domain binding. P53350. Plk1 PBD binding of FITC phosphopeptide, fluorescence polarization. Potency, µM, for inactives: max response, negative = inhibition, most hits filed as inhibitors. 360,000 compounds, 2.8% hits. AID 720504; further: potency means the concentration at half of the fitted maximal effect; series mostly up to about 57 µM; on the % scale 0 is the no-effect control and ±100 the full control effect; nearly all actives have a fitted effect of over 65% in size
JMJD2A Tudor inh – inhibitors of human JMJD2A Tudor domain. 390,000 compounds, 4.4% hits. Potency, µM (highest dose often 114 µM), without a hit: at the highest dose activity change, negative = inhibition, usual class: inhibitors. AlphaScreen JMJD2A-Tudor / H3K4me3 peptide binding. O75164; further: potency means the concentration at half of the fitted maximal effect; on the % scale 0 is the no-effect control and ±100 the full control effect; nearly all actives have a fitted effect of over 50% in size
BAZ2B inh – blocks human BAZ2B; AID 504333; AlphaScreen BAZ2B-H3K14Ac peptide displacement; Q9UIF8; 360,000 compounds, 4.4% hits; Potency, µM (highest dose often 114 µM), inactives show at the top dose activity change, negative = inhibition, usual class: inhibitors; further: potency means the concentration at half of the fitted maximal effect; on the % scale 0 is the no-effect control and ±100 the full control effect; nearly all actives have a fitted effect of over 60% in size
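BAZ2B (50 nM) with biotin-H3(5-23)K14Ac peptide (50 nM) in PBS pH 7.4, 0.01% Tween-20, preformed 30 min, then compound 30 min at room temperature; top concentration 110uM. AlphaScreen streptavidin donor/nickel chelate acceptor beads (10 ug/mL final), 20 min dark, signal read.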
Sfp inh – Sfp phosphopantetheinyl transferase inhibition. Q9F4F7. Biochemical Sfp PPTase activity, qHTS. Potency, µM, inactives show largest response in the series, negative = inhibition, hits mostly inhibitors. 310,000 compounds, 3.5% hits. AID 1490;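 further: the enzyme is Sfp with the accession as filed and its product quenches rhodamine fluorescence; potency means the concentration at half of the fitted maximal effect; 0% = enzyme reaction without inhibitor and -100% = no enzyme wells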
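With Hepes-Na pH 7.6 buffer containing 10 mM MgCl2, Sfp (15 nM) modified BHQ-2-YbbR (12.5 uM) using rhodamine-CoA (5 uM). Two reads 30 minutes apart at 525/598 nm yielded each well's rate.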
G9a block – inhibitors of human histone lysine methyltransferase G9a; Q96KQ7; G9a H3K9 monomethylation, AlphaScreen, 2 h; Potency, µM (titrated, usually from 102 µM), without a hit: at the top dose activity, negative = inhibition, usual class: inhibitors; 350,000 compounds, 8.8% hits; further: potency means the concentration at half of the fitted maximal effect; on the % scale 0 is the no-effect control and ±100 the full control effect; nearly all actives have a fitted effect of over 75% in size
Target sequence (Q96KQ7 913-1193 limits assumed): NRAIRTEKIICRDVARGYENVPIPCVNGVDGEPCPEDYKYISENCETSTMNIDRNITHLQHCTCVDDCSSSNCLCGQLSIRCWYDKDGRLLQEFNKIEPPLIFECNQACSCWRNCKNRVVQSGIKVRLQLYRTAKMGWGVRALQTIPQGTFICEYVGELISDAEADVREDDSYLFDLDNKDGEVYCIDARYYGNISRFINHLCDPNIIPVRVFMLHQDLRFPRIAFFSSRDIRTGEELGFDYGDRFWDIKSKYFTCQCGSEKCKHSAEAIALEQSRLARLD
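Using a bead-based AlphaScreen, monomethylated H3K9 product from 2 h room-temperature reactions (G9a 20 nM, peptide 500 nM, SAM 20 uM) was detected with 0.5 ug/mL rabbit anti-H3K9me1 antibody.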
HP1b binding inh – blocks HP1-beta chromodomain binding to methylated histone tails; P83916; AlphaScreen HP1-beta / biotin-H3K9me3 peptide binding; Potency, µM (titrated, usually from 114 µM), for inactives: at the highest dose activity change, negative = inhibition, actives largely listed as inhibitors; 390,000 compounds, 0.56% hits; AID 540317; further: potency means the concentration at half of the fitted maximal effect; nearly all actives have a fitted effect of over 70% in size
Target sequence (P83916 whole entry, looked up): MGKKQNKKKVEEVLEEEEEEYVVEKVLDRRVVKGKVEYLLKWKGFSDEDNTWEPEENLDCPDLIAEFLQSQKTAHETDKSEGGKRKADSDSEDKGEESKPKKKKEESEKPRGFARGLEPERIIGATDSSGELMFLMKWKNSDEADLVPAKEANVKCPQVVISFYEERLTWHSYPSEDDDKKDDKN
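HP1-beta protein (50 nM final) preincubated 30 min at room temperature with biotinylated H3(1-18)K9me3 peptide (50 nM) in PBS pH 7.4, 0.01% Tween-20, then compound added for 30 min. AlphaScreen streptavidin donor/nickel chelate acceptor beads (10 ug/mL final), 30 min dark, luminescence read.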
Sfp inh conf – Sfp phosphopantetheinyl transferase inhibition, confirmation | shares compounds with Sfp inh | Sfp PPTase enzymatic assay, qHTS titration | AID 2701 | Potency, µM (series often up to 114 µM), inactives show top-dose activity change, negative = inhibition, usual class: inhibitors | 380 compounds, 79% hits;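 further: potency means the concentration at half of the fitted maximal effect; plate controls were uninhibited Sfp reaction for no effect and no enzyme control for full effect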
Target sequence (Q9F4F7 whole entry, looked up): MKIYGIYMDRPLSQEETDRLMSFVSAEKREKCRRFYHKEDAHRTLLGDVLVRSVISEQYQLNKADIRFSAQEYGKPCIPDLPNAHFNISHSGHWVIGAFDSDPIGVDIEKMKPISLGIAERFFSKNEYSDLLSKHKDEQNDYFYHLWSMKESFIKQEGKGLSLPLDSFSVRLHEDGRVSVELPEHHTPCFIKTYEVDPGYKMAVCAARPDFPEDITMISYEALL
Sfp gel assay – Inhibits B. subtilis Sfp phosphopantetheinylation | shares compounds with Sfp inh | purified Sfp, gel-based phosphopantetheinylation read-out | Potency, µM, most hits filed as inhibitors | 210 compounds, 20% hits | AID 2707;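 active means potency below 100 µM; inconclusive means dose-dependent response but potency above 100 µM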;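 further: band intensities scaled against SCH202676 control wells before curve fitting; potency is an IC50 for inhibitors of Sfp transfer activity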
Active calls of the source: *; i = inactive; ? = inconclusive; · = no result given; ! = repeats disagree; [ ] = dose if it differs, or a comment. The list is not random: actives were taken first. Their share in the collection is about 12%. Unless noted, the call rests on the fitted dose curve; in most records, active means well fitted curve in the direction sought with a large enough effect; inconclusive means small, poorly fitted or top-dose-only effect, or another doubt; inactive means no such curve, though single readings can be large; an effect the other way counts as inactive or inconclusive.

SMILES	PLK1 PBD inh	JMJD2A Tudor inh	BAZ2B inh	Sfp inh	G9a block	HP1b binding inh	Sfp inh conf	Sfp gel assay
Cc1ccc(S(=O)(=O)N(C)C[C@@H]2OCCCC[C@H](C)Oc3ccc(NC(=O)Nc4ccc(F)cc4)cc3C(=O)N([C@H](C)CO)C[C@H]2C)cc1	-13%	·	·	·	·	·	·	·
O=C(NNC(=O)c1cccnc1SCc1cccc([N+](=O)[O-])c1)c1ccc(F)cc1	-17%	-2%	2%	8%	?	44%	·	·
Nc1c(C(=O)Nc2ccccc2F)sc2nc(-c3ccco3)ccc12	?	-15%	-2%	4µM*	?	16%	1.7µM*	·
CCOC(=O)c1c(SCc2ccccc2)n[nH]c1N	-4%	-33%	-12%	10%	8%	23%	·	·
Cc1ccc(-c2nc3cnccn3c2Nc2ccccc2)o1	-23%	?	-33%	4.5µM*	7.9µM*	?	3.3µM*	·
CC(=O)C1=C(O)C(=O)N(CCN2CCOCC2)C1c1ccc(N(C)C)cc1 (stereo unspecified)	-10%	?	·	·	·	16%	·	·
COc1ccc2c(c1)CCc1c(C(=O)Nc3ccn(Cc4ccc(C)cc4)n3)noc1-2	-10%	?	-33%	-10%	17%[2.33 µM]	7%	·	·
CCOC(=O)c1nn(-c2ccccc2)c(=O)c2c(N)scc12	2.7µM*	-34%[11.4 µM]	·	13µM*	1.6µM*	22%	19µM*	·
CCCC(=O)Nc1nnc(C2CCCO2)s1 (stereo unspecified)	-21%	?	2%	-24%	13%[0.501 µM]	29%	·	·
Cc1ccn2c(Nc3ccc4c(c3)OCO4)c(-c3ccccn3)nc2c1	-5%	13µM*	13µM*	2.8µM*	?	50µM*	?	i
Clc1ccc(C[n+]2csc3ccccc32)cc1	27µM*	50µM*	50µM*	4µM*	?	23%	8.3µM*	2.1µM*
Cc1ccc(C2Nc3ccccc3-n3c(-c4ccccc4)c4c(=O)n(C)c(=O)n(C)c4c32)o1 (stereo unspecified)	·	-12%	4%	·	-28%[59 µM]	46%	·	·
COC(=O)c1cc(C)nc(Sc2ccccc2N)n1	1.7µM*	45µM*	-18%	2µM*	3.5µM*	?	4.2µM*	·
CC1CCc2c(sc(NC(=O)CSc3ncn[nH]3)c2C#N)C1 (stereo unspecified)	3%	-8%	-7%	5%	12%[59 µM]	45%	·	·
CCOC(=O)c1cc(-c2ccccc2)sc1NC(=O)c1ccc(OC)cc1	5.3µM*	?	-33%	14µM*	?	?	8.3µM*	·
CCc1ccc(CN(C)C(=O)c2cc(COc3ccc(-n4cncn4)cc3)on2)cc1	4%	-25%	-15%	4%	26%	18%	·	·
CCOC(=O)c1nn(-c2ccccc2C)c(=O)c2c(N)scc12	-14%	18µM*	79µM*	3.2µM*	3.2µM*	-16%	15µM*	·
COC(=O)C/C=C\[C@@H](C)[C@@H](/C=N\O[C@@H]1O[C@H](COC(C)=O)[C@@H](OC(C)=O)[C@H](OC(C)=O)[C@H]1OC(C)=O)NS(=O)(=O)c1ccc(C)cc1	·	·	·	0%	·	·	·	·
CC(=O)NC(CC(=O)N(Cc1ccccc1)c1cccc(C)c1)c1ccccc1 (stereo unspecified)	-6%	-25%	-1%	16%	47%	-2%	·	·
COc1ccc(NC(=O)CSc2ncnc3sc(C)cc23)cc1	-6%	-19%	-13%	-6%	-4%	-15%	·	·
COc1cccc(NC(=O)COC(=O)c2sccc2C)c1	-2%	-18%	·	·	·	14%	·	·
CC(=O)CCc1oc2ccc(NC(C)=O)cc2c1-c1ccc(C)o1	-4%	?	?	13µM*	13µM*	11%	15µM*	i
O=C(Nc1c(Cl)cc([N+](=O)[O-])cc1Cl)c1cc(Cl)ccc1O	·	?	·	·	·	0%	·	·
COCCCN1C(=O)C(CC(=O)NCCc2ccccn2)CC(C(=O)N2CCCCCC2)=C1C (stereo unspecified)	-8%	·	·	·	·	·	·	·
CCNC(=O)C1(C)CCCN(C(=O)c2cc(C)n(C(C)(C)C)n2)C1 (stereo unspecified)	-12%	·	·	·	·	·	·	·
SMILES	PLK1 PBD inh	JMJD2A Tudor inh	BAZ2B inh	Sfp inh	G9a block	HP1b binding inh	Sfp inh conf	Sfp gel assay
COc1cccc(-c2c(-c3cc(OC)cc(OC)c3)n(C)c3ccc(-c4cnc(N5CCOCC5)nc4)cc23)c1	-4%	-27%	·	·	·	26%	·	·
Nc1nc(NCC2CCC(CNS(=O)(=O)c3cccc4ccccc34)CC2)nc2ccccc12 (stereo unspecified)	·	·	·	28µM*	25µM*	·	47µM*	56µM*
Cc1ccc(NCc2ccc(O)c3ncccc23)cc1	2.7µM*	8.9µM*	-25%	3.5µM*	5µM*	?	?	·
Nn1c(=O)c2ccccc2n2c(SCc3ccc(C(F)(F)F)cc3)nnc12	?	-19%	5%	45µM*	4µM*	17%	?	i
Cc1ccccc1-n1nc(-c2ccc(N)cc2)cc1N	-1%	?	-25%	14µM*	?	4%	2%	i
COc1ccc2[nH]c(=O)c(CN(C(=O)c3ccco3)C3CCCCC3)cc2c1	-8%	-17%	32%	7.9µM*	?	28%	37µM*	i
COc1ccc(-c2sc(C(=O)c3ccc(Cl)cc3Cl)cc2CC(=O)O)cc1	-16%	11%	13%	5%	16%	16%	·	·
CCC1CCc2c(sc(NC(=O)c3cnccn3)c2C(N)=O)C1 (stereo unspecified)	3µM*	?	-36%	10µM*	3.5µM*	?	8.3µM*	·
OC(CN1CCNCC1)Cn1c2ccc(Br)cc2c2cc(Br)ccc21 (stereo unspecified)	·	·	·	35µM*	·	·	-9%	i
COc1ccc(-c2noc(CSc3nc4sc(C)c(C)c4c(=O)n3-c3ccccc3)n2)cc1	-8%	-13%	-8%	4µM*	-12%[59 µM]	25%	4.7µM*	i
COc1ccccc1CNC(=O)Nc1cccs1	-28%	56µM*	?	4µM*	-48%[2.33 µM]	?	24µM*	·
Nc1cc(-c2ccncc2)c[nH]c1=O	30µM*	-33%	-12%	6.3µM*!	45µM*!	13%	13µM*	?
NC(=O)c1sc2nc(-c3ccco3)ccc2c1N	-27%	-19%	-3%	5µM*	?	37%	6.6µM*	i
CCC(=O)c1ccc(OCC(=O)N2CCN(c3ncccn3)CC2)cc1	0%	-4%	-4%	·	17%[0.501 µM]	12%	·	·
COC(=O)C/C=C\[C@H](C)[C@H](CO)NS(=O)(=O)c1ccc(C)cc1	·	·	·	3%	·	·	·	·
CCC(CO)[n+]1c(C)cc(/C=C2\Sc3ccccc3N2Cc2ccccc2)cc1C (stereo unspecified)	7%	-3%	4%	35µM*	?	23%	53µM*	?
